The structures appear in SMILES notation. Values joined by “and” are separate entries in the source; they are usually repeats but may differ in a detail not shown here. Equal entries are not always repeated. Records with an inconclusive call do not appear. Active and inactive are the calls of the source. The call rests on the fitted dose curve; in most records, active means well fitted cell-killing curve with a large enough effect; inconclusive means small, poorly fitted or top-dose-only effect, or effect the other way; inactive means no such curve, though single readings can be large or run the other way.
Potency means the concentration at half of the fitted maximal effect.

The first experiment is described as follows: Viability qHTS for spleen associated tyrosine kinase inhibitor (SYKi) naive MV4-11 cells (AID 1963823). Further: nearly all actives have a fitted effect of over 40% in size. As to conditions: MV4-11 AML viability, CellTiter-Glo luminescence, 72 h; series mostly up to 45 µM; viability (% of control): at the top concentration. A digest of the protocol:
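SYK inhibitor-naive MV4-11 cells, 500 per well, exposed to compounds for 72 hr at 37 C, 5% CO2. Viability read as CellTiter-Glo luminescence after 10 min at room temperature.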
In general terms: In qHTS, concentration-response curves come from the screen itself.
Consider `COc1ccc2c(c1)[C@]1(C[C@H]1c1ccc3c(/C=C/c4ccc(CN5C[C@@H](C)O[C@@H](C)C5)cc4)n[nH]c3c1)C(=O)N2`, for which the Potency was 0.105 µM (active). Turning to `CCC1CCCCN1C(=O)n1ncc(C(O)(c2ccccc2)c2ccccc2)n1` (stereo not given), the Potency was 11.8 µM (active).

`O=C(O)CCCC[C@@H]1SC[C@@H]2NC(=O)N[C@@H]21`: the “viability (% of control)” value was 93.4% (inactive).

A short description of the next experiment: Viability qHTS for spleen associated tyrosine kinase inhibitor (SYKi) drug resistant MV4-11 cells (AID 1963824). Further: nearly all actives have a fitted effect of over 35% in size. As to conditions: SYKi-resistant MV4-11 viability, CellTiter-Glo, 72 h; series mostly up to 45 µM; viability, % of control: at the top concentration. In short, it runs like this: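 SYK inhibitor-resistant MV4-11 AML cells, 500 per well, added to predispensed compounds and incubated 72 hr at 37 C, 5% CO2. Viability measured by CellTiter-Glo luminescence after 10 min at room temperature.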
`CCOC(=O)[C@H](CCc1ccccc1)N[C@@H](C)C(=O)N1[C@H](C(=O)O)C[C@@H]2CCC[C@@H]21`: the “viability, % of control” value is 87.5% (inactive). As for `Cc1c(O)cccc1C(=O)NC(CSc1ccccc1)C(O)CN1CC2CCCCC2CC1C(=O)NC(C)(C)C` (stereo not given), the Potency is 11.8 µM (active). Same read-out and setting: to `CC(C)(C)c1ccc(C(=O)CCCN2CCC(OC(c3ccccc3)c3ccccc3)CC2)cc1` belongs 11.9 µM (active). Same read-out and setting: to `NC12CC3CC(CC(C3)C1)C2` belongs “inactive”. Turning to `CN1[C@@H]2CCC[C@H]1CC(NC(=O)c1nn(C)c3ccccc13)C2` (stereo not given in full), the “viability, % of control” value is 91.5% (inactive). Take `CC(=O)Nc1ccc(C(=O)Nc2ccccc2N)cc1`: the Potency is 3.55 µM (active) and 3.72 µM (active).

As for `Cc1ccc(S(=O)(=O)NC(=O)NN2CCCCCC2)cc1`, the “viability, % of control” value was 92.1% (inactive). For `Cc1cc(O)c(-c2ccc([C@@H](C)CN(C)C)cc2)c2c1[nH]c(=O)c1sccc12`, the Potency was 0.0092 µM (active). Same read-out and setting: to `O=C(/C=C/c1ccc(Cl)cc1)N1CCC2(CC1)CN(Cc1ccc(Cl)c(Cl)c1)C(=O)O2` belongs 11.8 µM (active).

In the case of `Cn1c([N+](=O)[O-])cnc1COC(N)=O`, the “viability, % of control” value was 92.5% (inactive). On to `CNCC(O)c1ccc(O)c(O)c1` (stereo not given), for which the “viability, % of control” value was 66.6% (inactive). Take `CC(C)N(CCCNC(=O)Nc1ccc(C(C)(C)C)cc1)C[C@H]1O[C@@H](n2cc(Br)c3c(N)ncnc32)[C@H](O)[C@@H]1O`: the Potency was 18.4 µM (active) and 7.42 µM (active).

The record behind these values is PubChem BioAssay (NCATS).
